Source: the supplement of paper PMC10849652
About 7,900 targets were measured; listed, in parts, are those with a hit and a random draw of the rest. About 0.6% of all pairs of compound and target were hits. A number with no mark means an inactive call.

Experiments:
Test in all cases: log2 fold change, soluble protein after heating vs DMSO (PISA); higher = thermal stabilisation; K562 cells, 10 uM, 30 min; active = over 0.2 and 3.5 SD of the protein, either way, in both replicates (recomputed)
[1] = compound: NC(=O)Nc1cc(-c2cccc(F)c2)sc1C(=O)N[C@H]1CCCNC1
Procedure, shortened: (§1)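 K562 cells at 2×10^6 cells/mL were treated for 30 min with 10 μM compound, and aliquots were heated for 3 min over 48°C-58°C before pooling. Extraction used PBS with 0.5% NP-40 at 4°C, and soluble protein was the supernatant after 21,000xg for 90 min, measured by TMTpro 16plex LC-MS/MS with channel sums equalised. Thermal stability values, relative to control samples and from duplicates, are log2 fold changes.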

[2] = compound: NC(=O)c1cnc(N[C@@H]2CCCC[C@@H]2N)nc1Nc1cccc(-n2nccn2)c1
Procedure, shortened: as §1

[3] = compound: NC1(c2ccc(-c3nc4ccn5c(=O)[nH]nc5c4cc3-c3ccccc3)cc2)CCC1
Procedure, shortened: as §1

[4] = compound: NCC(=O)Nc1ccc(-n2nc(C(F)(F)F)cc2-c2ccc3c(ccc4ccccc43)c2)cc1
Procedure, shortened: as §1

entinostat = compound: Nc1ccccc1NC(=O)c1ccc(CNC(=O)OCc2cccnc2)cc1 [entinostat]
Procedure, shortened: as §1

vorinostat = compound: O=C(CCCCCCC(=O)Nc1ccccc1)NO [vorinostat]
Procedure, shortened: as §1

citarinostat = compound: O=C(CCCCCCNC(=O)c1cnc(N(c2ccccc2)c2ccccc2Cl)nc1)NO [citarinostat]
Procedure, shortened: as §1

silmitasertib = compound: O=C(O)c1ccc2c(c1)nc(Nc1cccc(Cl)c1)c1ccncc12 [silmitasertib]
Procedure, shortened: as §1

[5] = compound: O=C1NC(=O)C(c2cnc3ccccn23)=C1c1cn2c3c(cc(F)cc13)CN(C(=O)N1CCCCC1)CC2
Procedure, shortened: as §1

[6] = compound: c1cc(OCCN2CCCCC2)cc(-c2n[nH]c3ccc(-c4nnc[nH]4)cc23)c1
Procedure, shortened: as §1

UniProt Q9NVI1, sequence (Q9NVI1 whole entry, looked up): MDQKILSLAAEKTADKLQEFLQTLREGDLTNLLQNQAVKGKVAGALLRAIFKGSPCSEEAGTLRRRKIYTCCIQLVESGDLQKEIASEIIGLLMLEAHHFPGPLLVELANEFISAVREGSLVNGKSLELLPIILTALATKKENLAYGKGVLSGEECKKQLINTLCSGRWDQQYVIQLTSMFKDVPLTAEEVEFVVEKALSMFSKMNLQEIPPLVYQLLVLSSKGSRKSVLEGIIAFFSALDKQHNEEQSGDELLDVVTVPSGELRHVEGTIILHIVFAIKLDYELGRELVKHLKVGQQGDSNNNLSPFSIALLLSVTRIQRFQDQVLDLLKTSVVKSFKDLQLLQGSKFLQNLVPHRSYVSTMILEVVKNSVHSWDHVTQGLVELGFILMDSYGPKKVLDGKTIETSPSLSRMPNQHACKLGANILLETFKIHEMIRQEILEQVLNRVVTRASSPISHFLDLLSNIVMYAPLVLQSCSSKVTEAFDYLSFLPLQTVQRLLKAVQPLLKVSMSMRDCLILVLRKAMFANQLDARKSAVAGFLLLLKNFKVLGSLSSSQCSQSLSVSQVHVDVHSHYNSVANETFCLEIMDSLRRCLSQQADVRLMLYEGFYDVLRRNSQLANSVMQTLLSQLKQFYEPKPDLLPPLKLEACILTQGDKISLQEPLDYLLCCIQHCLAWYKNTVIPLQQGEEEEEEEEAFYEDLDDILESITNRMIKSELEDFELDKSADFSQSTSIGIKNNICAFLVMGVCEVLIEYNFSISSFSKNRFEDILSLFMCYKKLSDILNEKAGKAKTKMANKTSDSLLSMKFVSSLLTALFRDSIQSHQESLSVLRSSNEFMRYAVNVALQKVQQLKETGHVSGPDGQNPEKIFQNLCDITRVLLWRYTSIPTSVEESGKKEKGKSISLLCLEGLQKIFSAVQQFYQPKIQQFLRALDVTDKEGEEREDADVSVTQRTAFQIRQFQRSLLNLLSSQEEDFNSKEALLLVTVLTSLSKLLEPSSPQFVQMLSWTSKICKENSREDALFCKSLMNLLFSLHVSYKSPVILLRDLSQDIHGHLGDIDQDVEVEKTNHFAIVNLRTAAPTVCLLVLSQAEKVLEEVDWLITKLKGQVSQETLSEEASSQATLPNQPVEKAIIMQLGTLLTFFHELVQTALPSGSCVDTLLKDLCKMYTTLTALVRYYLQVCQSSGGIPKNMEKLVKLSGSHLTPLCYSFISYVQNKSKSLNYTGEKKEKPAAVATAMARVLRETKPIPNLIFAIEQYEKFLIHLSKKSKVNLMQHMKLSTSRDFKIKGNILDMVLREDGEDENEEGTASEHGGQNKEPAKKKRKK
UniProt O15347, sequence (O15347 whole entry, looked up): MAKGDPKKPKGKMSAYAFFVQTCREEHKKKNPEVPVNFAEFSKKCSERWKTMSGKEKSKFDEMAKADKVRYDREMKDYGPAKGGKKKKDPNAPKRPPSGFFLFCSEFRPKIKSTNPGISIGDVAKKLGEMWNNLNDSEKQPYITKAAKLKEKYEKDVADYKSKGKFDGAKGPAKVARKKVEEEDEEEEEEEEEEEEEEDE
UniProt P06280, sequence (P06280 whole entry, looked up): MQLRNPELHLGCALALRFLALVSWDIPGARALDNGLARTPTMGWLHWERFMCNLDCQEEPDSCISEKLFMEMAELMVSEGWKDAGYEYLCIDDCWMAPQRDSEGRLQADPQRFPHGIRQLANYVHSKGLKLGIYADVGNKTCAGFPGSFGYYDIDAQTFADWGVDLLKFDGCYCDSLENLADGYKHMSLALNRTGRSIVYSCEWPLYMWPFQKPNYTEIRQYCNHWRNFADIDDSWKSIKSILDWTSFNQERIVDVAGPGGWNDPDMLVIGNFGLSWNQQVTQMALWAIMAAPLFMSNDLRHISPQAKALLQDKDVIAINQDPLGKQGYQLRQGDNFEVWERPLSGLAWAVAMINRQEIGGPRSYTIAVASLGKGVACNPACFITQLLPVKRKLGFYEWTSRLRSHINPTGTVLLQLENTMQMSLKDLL
UniProt Q96HJ9, sequence (Q96HJ9 whole entry, looked up): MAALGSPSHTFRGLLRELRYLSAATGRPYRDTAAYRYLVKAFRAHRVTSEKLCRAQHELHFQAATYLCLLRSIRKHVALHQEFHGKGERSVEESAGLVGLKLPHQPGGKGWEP
UniProt Q8IWJ2, sequence (Q8IWJ2 whole entry, looked up): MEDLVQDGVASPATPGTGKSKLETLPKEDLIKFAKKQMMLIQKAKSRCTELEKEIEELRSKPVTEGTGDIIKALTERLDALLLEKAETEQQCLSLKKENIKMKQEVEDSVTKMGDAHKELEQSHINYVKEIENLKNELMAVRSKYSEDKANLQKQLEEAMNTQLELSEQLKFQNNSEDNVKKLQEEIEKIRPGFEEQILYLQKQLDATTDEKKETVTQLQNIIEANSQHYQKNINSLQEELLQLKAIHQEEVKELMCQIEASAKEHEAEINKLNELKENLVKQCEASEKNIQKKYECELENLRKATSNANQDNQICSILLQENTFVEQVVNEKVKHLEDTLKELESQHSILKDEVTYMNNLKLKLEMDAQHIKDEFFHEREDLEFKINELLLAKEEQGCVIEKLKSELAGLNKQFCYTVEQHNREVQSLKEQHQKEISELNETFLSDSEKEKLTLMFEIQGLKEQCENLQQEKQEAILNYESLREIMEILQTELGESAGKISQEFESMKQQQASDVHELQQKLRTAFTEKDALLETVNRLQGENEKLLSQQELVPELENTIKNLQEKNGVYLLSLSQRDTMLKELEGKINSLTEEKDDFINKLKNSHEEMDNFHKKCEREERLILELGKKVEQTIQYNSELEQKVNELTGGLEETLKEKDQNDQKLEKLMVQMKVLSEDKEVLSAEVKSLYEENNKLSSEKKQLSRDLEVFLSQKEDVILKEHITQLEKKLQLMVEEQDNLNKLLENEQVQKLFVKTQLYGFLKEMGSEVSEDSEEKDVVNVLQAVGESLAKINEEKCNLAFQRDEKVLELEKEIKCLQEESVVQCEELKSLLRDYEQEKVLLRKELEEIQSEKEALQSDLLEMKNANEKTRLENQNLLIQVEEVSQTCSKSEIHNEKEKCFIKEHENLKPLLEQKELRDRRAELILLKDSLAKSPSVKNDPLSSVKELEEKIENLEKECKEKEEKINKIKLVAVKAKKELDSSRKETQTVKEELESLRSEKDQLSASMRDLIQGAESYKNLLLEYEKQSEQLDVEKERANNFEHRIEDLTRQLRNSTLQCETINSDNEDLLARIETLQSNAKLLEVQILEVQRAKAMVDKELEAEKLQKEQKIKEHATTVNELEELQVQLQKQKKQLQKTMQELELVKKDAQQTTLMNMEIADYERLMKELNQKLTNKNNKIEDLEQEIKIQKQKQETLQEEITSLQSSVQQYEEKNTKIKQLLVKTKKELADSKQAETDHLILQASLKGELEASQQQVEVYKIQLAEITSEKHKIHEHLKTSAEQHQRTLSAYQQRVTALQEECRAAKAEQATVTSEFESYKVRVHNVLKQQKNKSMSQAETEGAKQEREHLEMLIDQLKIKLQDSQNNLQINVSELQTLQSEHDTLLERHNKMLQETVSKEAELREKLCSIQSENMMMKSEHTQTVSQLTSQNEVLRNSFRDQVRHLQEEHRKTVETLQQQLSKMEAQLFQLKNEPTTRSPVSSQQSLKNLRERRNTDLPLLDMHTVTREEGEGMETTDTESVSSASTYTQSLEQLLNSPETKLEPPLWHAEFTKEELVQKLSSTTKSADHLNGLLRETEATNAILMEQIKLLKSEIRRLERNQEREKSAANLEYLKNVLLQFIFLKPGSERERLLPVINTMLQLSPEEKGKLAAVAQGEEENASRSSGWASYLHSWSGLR
UniProt Q9Y6M1, sequence (Q9Y6M1 whole entry, looked up): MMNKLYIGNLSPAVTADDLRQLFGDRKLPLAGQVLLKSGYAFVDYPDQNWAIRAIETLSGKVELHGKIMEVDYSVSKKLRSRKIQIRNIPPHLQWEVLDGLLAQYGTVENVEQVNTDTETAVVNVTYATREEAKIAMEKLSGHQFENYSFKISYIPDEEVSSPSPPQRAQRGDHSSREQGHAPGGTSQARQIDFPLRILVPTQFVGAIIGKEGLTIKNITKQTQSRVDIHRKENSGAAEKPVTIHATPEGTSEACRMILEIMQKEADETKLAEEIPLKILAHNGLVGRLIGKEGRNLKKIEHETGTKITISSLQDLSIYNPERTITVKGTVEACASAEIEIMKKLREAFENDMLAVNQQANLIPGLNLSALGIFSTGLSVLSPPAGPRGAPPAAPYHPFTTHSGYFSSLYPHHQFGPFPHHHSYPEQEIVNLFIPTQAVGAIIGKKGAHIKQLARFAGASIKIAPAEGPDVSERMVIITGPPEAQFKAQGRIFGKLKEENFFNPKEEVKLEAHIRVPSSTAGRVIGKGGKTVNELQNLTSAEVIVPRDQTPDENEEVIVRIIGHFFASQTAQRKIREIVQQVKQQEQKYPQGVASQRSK
UniProt P09211, sequence (P09211 whole entry, looked up): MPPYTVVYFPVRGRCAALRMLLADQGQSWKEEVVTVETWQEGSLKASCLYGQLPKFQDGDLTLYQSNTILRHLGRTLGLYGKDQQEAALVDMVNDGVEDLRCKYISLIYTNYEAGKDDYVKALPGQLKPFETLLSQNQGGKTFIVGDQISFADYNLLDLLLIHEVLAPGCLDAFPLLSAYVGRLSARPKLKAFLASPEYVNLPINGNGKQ
UniProt P07910, sequence (P07910 whole entry, looked up): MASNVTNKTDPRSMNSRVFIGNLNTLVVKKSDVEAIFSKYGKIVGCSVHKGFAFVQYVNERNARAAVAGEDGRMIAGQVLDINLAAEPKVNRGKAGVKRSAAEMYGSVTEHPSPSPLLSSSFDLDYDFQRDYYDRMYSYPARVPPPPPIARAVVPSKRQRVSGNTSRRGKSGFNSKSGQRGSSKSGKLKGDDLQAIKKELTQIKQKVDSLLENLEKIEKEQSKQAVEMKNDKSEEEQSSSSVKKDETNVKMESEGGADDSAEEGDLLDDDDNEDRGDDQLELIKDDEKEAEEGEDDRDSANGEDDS
UniProt Q9H0R8, sequence (Q9H0R8 whole entry, looked up): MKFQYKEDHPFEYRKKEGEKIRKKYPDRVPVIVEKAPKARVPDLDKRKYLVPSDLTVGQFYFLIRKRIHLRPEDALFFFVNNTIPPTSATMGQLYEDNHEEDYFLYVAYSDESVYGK

| Target | log2 fold change [1] | log2 fold change [2] | log2 fold change [3] | log2 fold change [4] | log2 fold change (entinostat) | log2 fold change (vorinostat) | log2 fold change (citarinostat) | log2 fold change (silmitasertib) | log2 fold change [5] | log2 fold change [6] |
| --- | --- | --- | --- | --- | --- | --- | --- | --- | --- | --- |
| GALNT11 (UniProt Q8NCW6) | 0.001 | -0.119 | -0.224 | -0.023 | -0.012 | 0.01 | 0.079 | 0.027 | -0.021 | 0.002 |
| HRC (UniProt P23327) | -0.161 | 0.005 | -0.02 | -0.056 | -0.114 | -0.128 | -0.011 | 0.013 | 0.023 | -0.026 |
| HMGN2 (UniProt P05204) | 0.071 | 0.07 | 0.139 | 0.027 | -0.092 | -0.225 | -0.129 | 0.02 | 0.067 | 0.151 |
| FIBP (UniProt O43427) | -0.018 | 0.023 | 0.011 | -0.117 | -0.005 | -0.067 | 0.297 | -0.05 | -0.031 | -0.106 |
| GTF2H3 (UniProt Q13889) | -0.133 | -0.152 | 0.12 | -0.063 | 0.141 | 0.037 | -0.049 | -0.004 | -0.041 | -0.015 |
| IGF2BP2 (UniProt Q9Y6M1) | 0.014 | -0.051 | 0.237 | 0.045 | 0.015 | 0.128 | -0.178 | 0.16 | 0.155 | -0.208 |
| GLS (UniProt O94925) | -0.019 | 0.152 | -0.157 | -0.093 | 0.039 | 0.022 | 0.068 | 0.008 | -0.193 | -0.032 |
| GLB1 (UniProt P16278) | 0.02 | 0.002 | -0.097 | -0.043 | 0.01 | -0.065 | 0.005 | 0.021 | -0.003 | -0.044 |
| GOLPH3 (UniProt Q9H4A6) | 0.041 | -0.082 | 0.009 | 0 | 0.022 | 0.014 | 0.071 | -0.013 | 0 | -0.043 |
| GABPA (UniProt Q06546) | -0.05 | -0.057 | -0.203 | -0.042 | 0.108 | 0.138 | 0.139 | -0.007 | -0.13 | 0.008 |
| GALNT2 (UniProt Q10471) | 0 | -0.042 | -0.125 | 0.002 | -0.018 | 0.033 | 0.064 | -0.021 | -0.034 | 0.005 |
| FMC1 (UniProt Q96HJ9) | 0.01 | -0.044 | -0.011 | 0.013 | -0.042 | -0.054 | 0.044 | 0.006 | -0.012 | -0.053 |
| FBL (UniProt P22087) | 0.095 | 0.165 | 0.455 | 0.067 | -0.109 | 0.005 | -0.109 | 0.232 | 0.13 | -0.237 |
| GBF1 (UniProt Q92538) | -0.026 | -0.012 | -0.122 | -0.058 | 0.053 | 0.144 | 0.124 | -0.018 | -0.001 | -0.023 |
| GSTP1 (UniProt P09211) | -0.044 | -0.01 | -0.056 | 0.001 | -0.006 | -0.012 | 0.034 | -0.038 | -0.005 | -0.013 |
| IFT80 isoform 3 (UniProt Q9P2H3) | 0.027 | 0.031 | -0.081 | 0.003 | -0.005 | 0.04 | 0.011 | -0.085 | -0.086 | -0.093 |

| Target | log2 fold change [1] | log2 fold change [2] | log2 fold change [3] | log2 fold change [4] | log2 fold change (entinostat) | log2 fold change (vorinostat) | log2 fold change (citarinostat) | log2 fold change (silmitasertib) | log2 fold change [5] | log2 fold change [6] |
| --- | --- | --- | --- | --- | --- | --- | --- | --- | --- | --- |
| GABARAPL1 isoform 2 (UniProt Q9H0R8) | -0.051 | -0.13 | -0.252 (active) | -0.134 | -0.009 | -0.028 | 0.038 | -0.083 | -0.049 | 0.021 |
| HAX1 (UniProt O00165) | -0.106 | -0.165 | -0.174 | -0.06 | 0.021 | 0.115 | -0.019 | -0.032 | 0.036 | -0.074 |
| GUSB (UniProt P08236) | -0.044 | 0.029 | 0.047 | 0.067 | -0.066 | 0.049 | 0.148 | -0.011 | 0.057 | -0.059 |
| FANCI (UniProt Q9NVI1) | 0.139 | -0.069 | -0.281 (active) | -0.08 | 0.083 | 0.112 | 0.099 | -0.089 | 0.033 | -0.045 |
| H2AFX (UniProt P16104) | 0.054 | 0.245 | 0.441 | 0.041 | 0.132 | 0.216 | -0.035 | 0.08 | 0.077 | -0.083 |
| GLA (UniProt P06280) | 0.04 | -0.049 | -0.143 | -0.066 | -0.034 | 0.056 | 0.027 | -0.03 | -0.036 | 0.029 |
| HNRNPC isoform 2 (UniProt P07910) | -0.032 | -0.049 | 0.568 | -0.037 | 0.148 | -0.041 | -0.062 | 0.199 | 0.104 | -0.252 |
| FBXO42 (UniProt Q6P3S6) | -0.048 | -0.087 | -0.176 | 0.061 | -0.028 | -0.03 | -0.001 | 0.006 | 0.013 | -0.026 |
| GNG5 (UniProt P63218) | -0.029 | 0.071 | 0.056 | 0.086 | 0.082 | -0.127 | -0.021 | 0.017 | -0.156 | -0.057 |
| GSK3A (UniProt P49840) | -0.02 | 0.014 | -0.054 | 0.051 | -0.03 | -0.053 | 0.015 | -0.004 | 0.454 (active) | 0.193 |
| GSTO1 (UniProt P78417) | -0.015 | -0.002 | 0.022 | 0.001 | -0.022 | 0.058 | 0.039 | -0.047 | 0.018 | -0.022 |
| FEN1 (UniProt P39748) | -0.022 | -0.154 | -0.28 | -0.157 | 0.034 | 0.246 | 0.111 | -0.1 | -0.129 | 0.035 |
| HMGB3 (UniProt O15347) | 0.025 | 0.153 | 0.143 | 0.136 | -0.032 | -0.044 | -0.159 | -0.068 | -0.043 | 0.146 |
| GCC2 (UniProt Q8IWJ2) | -0.009 | -0.005 | 0.081 | 0.009 | 0.03 | -0.002 | -0.066 | 0.212 | 0.225 | 0.009 |
| HSD17B12 (UniProt Q53GQ0) | -0.031 | 0.005 | -0.049 | 0.066 | -0.02 | -0.014 | 0.14 | 0.037 | -0.146 | -0.082 |
